From PubChem BioAssay (NCATS)
Inconclusive results are not listed. Calls of active or inactive are those of the source. Unless noted, calls come from the whole dose curve; as a rule, active = well fitted curve in the direction sought with a large enough effect; inconclusive = small, poorly fitted or top-dose-only effect, or another doubt; inactive = no such curve, though single readings can be large; an effect the other way counts as inactive or inconclusive.

How the values were obtained:
[1] = target: Lysosomal acid glucosylceramidase (Homo sapiens) (UniProt P04062); experiment: Glucocerebrosidase-p2 (AID 348; in the data active = potency below about 10 µM; note: potency is the fitted concentration of half-maximal effect); details: purified GBA, blue fluorogenic substrate, 40 min
Sequence of Lysosomal acid glucosylceramidase (Homo sapiens) (P04062 whole entry, looked up): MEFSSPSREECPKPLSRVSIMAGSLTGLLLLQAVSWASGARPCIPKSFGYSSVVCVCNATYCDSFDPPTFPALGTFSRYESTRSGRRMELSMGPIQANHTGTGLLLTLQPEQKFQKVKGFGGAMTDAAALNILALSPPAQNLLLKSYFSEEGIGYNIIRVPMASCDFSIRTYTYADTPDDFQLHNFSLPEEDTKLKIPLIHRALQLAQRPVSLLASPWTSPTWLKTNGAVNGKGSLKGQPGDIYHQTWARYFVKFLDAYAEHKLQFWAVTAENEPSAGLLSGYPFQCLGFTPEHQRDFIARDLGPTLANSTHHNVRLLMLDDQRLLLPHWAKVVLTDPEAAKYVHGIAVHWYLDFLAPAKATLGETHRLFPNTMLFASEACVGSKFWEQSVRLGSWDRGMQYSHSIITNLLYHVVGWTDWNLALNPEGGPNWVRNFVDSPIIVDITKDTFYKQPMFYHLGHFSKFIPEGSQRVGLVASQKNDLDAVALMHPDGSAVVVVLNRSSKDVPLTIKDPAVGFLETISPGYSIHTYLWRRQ
Procedure, shortened: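 Compounds titrated from 0.6 nM upwards against 0.2 nM enzyme in pH 5.9 citric acid/KH2PO4, taurocholate, tween-20; blue fluorogenic substrate 80 uM, 40 min room temperature, stopped and read Ex 365/Em 440 for AC50.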

[2] = target: Cytochrome P450 1A2 (Homo sapiens) (UniProt P05177); experiment: p450-cyp1a2 (AID 410; calls by dose curve; note: potency is the fitted concentration of half-maximal effect); details: recombinant CYP1A2, luciferin-ME demethylation, luminescence; series mostly up to 57 µM
Sequence of Cytochrome P450 1A2 (Homo sapiens) (P05177 whole entry, looked up): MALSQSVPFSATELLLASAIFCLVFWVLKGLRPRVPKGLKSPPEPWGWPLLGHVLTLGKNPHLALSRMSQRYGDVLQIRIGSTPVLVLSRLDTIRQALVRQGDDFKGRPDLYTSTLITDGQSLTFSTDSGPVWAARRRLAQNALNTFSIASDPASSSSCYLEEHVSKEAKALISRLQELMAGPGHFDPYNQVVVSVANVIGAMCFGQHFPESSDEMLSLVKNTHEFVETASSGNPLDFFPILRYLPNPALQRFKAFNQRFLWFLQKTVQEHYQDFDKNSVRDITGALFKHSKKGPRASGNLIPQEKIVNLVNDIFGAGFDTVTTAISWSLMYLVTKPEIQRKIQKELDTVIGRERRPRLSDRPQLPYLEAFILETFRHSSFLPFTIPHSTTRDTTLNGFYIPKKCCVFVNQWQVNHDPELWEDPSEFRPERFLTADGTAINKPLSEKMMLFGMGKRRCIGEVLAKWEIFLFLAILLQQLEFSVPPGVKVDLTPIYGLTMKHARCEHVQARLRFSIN
Procedure, shortened: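 20nM CYP1A2 with 100uM Luciferin-ME (at Km) in 100mM KPO4; compound preincubated 10 min, NADPH regeneration added, 60 min at room temperature. Luciferin quantified by luminescence after detection reagent; normalized to 57 uM furafylline.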

[3] = target: Glucocorticoid receptor (Homo sapiens) (UniProt P04150); experiment: GR-GFP Redistribution (AID 450;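 active = compounds whose dose series gives a full or clear partial fitted curve of increased nuclear translocation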; note: potency is the fitted concentration of half-maximal effect); details: U2OS GR-GFP nuclear translocation, laser cytometry, 2 h
Sequence of Glucocorticoid receptor (Homo sapiens) (P04150 whole entry, looked up, the tested form may be a part): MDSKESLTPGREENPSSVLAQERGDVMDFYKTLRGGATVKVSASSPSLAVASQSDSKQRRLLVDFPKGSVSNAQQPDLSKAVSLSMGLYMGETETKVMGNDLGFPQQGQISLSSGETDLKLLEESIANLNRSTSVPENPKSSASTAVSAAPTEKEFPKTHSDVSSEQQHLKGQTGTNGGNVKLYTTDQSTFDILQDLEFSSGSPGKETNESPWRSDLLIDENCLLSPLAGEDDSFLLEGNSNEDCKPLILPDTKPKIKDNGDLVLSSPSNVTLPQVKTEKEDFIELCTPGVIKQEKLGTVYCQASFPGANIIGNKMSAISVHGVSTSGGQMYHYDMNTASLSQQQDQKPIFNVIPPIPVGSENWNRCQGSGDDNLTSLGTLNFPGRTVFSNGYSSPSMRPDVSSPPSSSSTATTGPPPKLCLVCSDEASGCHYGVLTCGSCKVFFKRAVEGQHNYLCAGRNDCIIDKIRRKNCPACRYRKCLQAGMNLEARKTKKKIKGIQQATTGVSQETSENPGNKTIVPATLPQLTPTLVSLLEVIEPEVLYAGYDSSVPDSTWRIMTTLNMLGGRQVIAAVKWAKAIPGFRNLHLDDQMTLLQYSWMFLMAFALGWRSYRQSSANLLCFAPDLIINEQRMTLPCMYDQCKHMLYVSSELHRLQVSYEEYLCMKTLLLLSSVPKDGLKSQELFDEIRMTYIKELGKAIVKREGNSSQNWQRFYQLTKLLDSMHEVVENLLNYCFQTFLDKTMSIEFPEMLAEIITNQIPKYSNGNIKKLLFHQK

[4] = target: Glucocorticoid receptor (Homo sapiens) (UniProt P04150); experiment: GR-EFC Redistribution (AID 451; calls by dose curve; note: potency is the fitted concentration of half-maximal effect); details: CHO-K1 GR-EFC translocation, beta-gal luminescence, 2 h
Procedure, shortened: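 CHO-K1 cells stably expressing nuclear-localized β-gal enzyme acceptor and GR fused C-terminally to the enzyme donor fragment; ligand-driven nuclear translocation restores β-gal by complementation. Compounds titrated up to 46 uM final, 2 h at 37 °C; luminescence read.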

[5] = target: Mitogen-activated protein kinase 10 (Mus musculus) (UniProt Q61831); experiment: JNK3 AlphaScreen Assay (AID 530; active = well fitted curve in either direction with a large enough effect, not every such curve was filed as active;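 note: kinase came from lysate of stimulated human HepG2 cells; signal reports phosphorylation of biotinylated GST-cJun 1-79 at Ser73 with 10 µM ATP; % is set by controls: 0 for no effect and ±100 for the full control effect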); details: JNK3 lysate, c-Jun phosphorylation; series mostly up to 57.1 µM
Procedure, shortened: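 Inhibitors reduce antibody binding to phosphorylated biotin-cJun, lowering AlphaScreen luminescence. Lysates from HepG2 cells pre-activated by IL-1beta plus TNF-alpha supplied JNK3; compounds were titrated.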

[6] = target: 3',5'-cyclic-AMP phosphodiesterase 4B (Homo sapiens) (UniProt Q07343); experiment: qHTS Assay for Inhibitors of PDE-IV (AID 607; active = well fitted activation curve with a large enough effect in the main read-out, with a control signal flat, not every such curve was filed as active; note: % of control where 0% means no effect); details: HEK293 ACTOne CNG channel cells, membrane potential fluorescence; series mostly up to 22.9 µM
Sequence of 3',5'-cyclic-AMP phosphodiesterase 4B (Homo sapiens) (Q07343 whole entry, looked up): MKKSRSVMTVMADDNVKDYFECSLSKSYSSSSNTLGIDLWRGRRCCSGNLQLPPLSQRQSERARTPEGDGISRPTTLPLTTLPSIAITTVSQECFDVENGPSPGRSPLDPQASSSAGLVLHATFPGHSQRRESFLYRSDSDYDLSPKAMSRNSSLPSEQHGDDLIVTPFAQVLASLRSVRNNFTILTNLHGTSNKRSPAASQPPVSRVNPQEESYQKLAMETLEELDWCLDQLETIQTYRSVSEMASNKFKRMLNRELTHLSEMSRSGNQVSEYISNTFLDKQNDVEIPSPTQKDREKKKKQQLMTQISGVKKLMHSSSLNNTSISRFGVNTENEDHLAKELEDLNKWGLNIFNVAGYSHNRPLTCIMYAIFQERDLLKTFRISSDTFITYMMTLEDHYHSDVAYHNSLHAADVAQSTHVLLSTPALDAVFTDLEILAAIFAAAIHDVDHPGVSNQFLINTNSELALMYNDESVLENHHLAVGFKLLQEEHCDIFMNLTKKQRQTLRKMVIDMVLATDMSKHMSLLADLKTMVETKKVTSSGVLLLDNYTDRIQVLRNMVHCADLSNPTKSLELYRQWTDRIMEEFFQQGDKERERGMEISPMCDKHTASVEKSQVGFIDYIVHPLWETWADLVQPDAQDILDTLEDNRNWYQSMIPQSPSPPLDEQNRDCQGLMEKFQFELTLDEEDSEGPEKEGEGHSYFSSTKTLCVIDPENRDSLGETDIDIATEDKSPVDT
Procedure, shortened: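 The readout is membrane depolarisation from a cAMP-sensing CNG channel, detected with a potential dye at ex 535/em 590. Cells were HEK293-derived (endogenous PDE-IV) at 1000 cells/well, titrated up to 22.9 uM final.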

[7] = target: Cytochrome P450 3A4 (Homo sapiens) (UniProt P08684); experiment: qHTS Assay for Activators of Cytochrome P450 3A4 (AID 885); details: recombinant CYP3A4, Luciferin-PPXE luminescence, 60 min; series mostly up to 57.1 µM; note: nearly all actives have a fitted effect of over 65% in size
Sequence of Cytochrome P450 3A4 (Homo sapiens) (P08684 whole entry, looked up): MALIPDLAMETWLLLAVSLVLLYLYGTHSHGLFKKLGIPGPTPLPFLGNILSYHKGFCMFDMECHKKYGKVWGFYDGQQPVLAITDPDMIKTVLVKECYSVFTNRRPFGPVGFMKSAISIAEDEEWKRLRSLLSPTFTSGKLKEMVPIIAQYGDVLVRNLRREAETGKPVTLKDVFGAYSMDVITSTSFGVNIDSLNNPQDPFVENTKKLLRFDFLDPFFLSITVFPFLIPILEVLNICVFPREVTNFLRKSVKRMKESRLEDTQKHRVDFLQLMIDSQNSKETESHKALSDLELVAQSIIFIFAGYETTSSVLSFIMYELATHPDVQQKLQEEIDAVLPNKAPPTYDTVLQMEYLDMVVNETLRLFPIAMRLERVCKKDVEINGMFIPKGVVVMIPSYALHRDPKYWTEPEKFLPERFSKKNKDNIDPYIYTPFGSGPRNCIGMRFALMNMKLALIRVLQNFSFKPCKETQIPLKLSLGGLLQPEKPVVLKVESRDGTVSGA
Procedure, shortened: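 Steps: enzyme/substrate mix dispensed; compound added, 10 min RT; NADPH regeneration solution added, 60 min RT; luciferin detection buffer stops reaction; 20 min later luminescence measured.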

[8] = qHTS Assay for Identification of Small Molecule Agonists for Hypoxia Response Element Signaling Pathway (AID 914; active = well fitted activation curve with a large enough effect in the signal ratio, with a control signal flat, not every such curve was filed as active; the % refers to the signal ratio; note: potency is the fitted concentration of half-maximal effect); details: ME-180 HRE-bla reporter, beta-lactamase ratio, CoCl2, 17 h; activation: stronger effect = higher value
Procedure, shortened: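 Reporter activity (beta-lactamase, CCF4 460nm/530nm ratio) in HRE-bla ME-180 cells is recorded after 17 h compound exposure with EC50 CoCl2 at 37 degrees Celsius. AC50 values come from titration data.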

[9] = qHTS Assay for Lipid Storage Modulators (AID 1519; calls by dose curve); details: Drosophila S3 cells, BODIPY lipid droplet/cell ratio, laser cytometry, cells loaded with oleic acid; for activity change, negative = inhibition: at 57.5 µM (top of the series)
Procedure, shortened: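 Cells seeded at 5,000 per well were treated with compounds over a concentration series and loaded with oleic acid (400 uM, as added). Lipid droplet fluorescence (488 nm excitation, 500-530 nm channel) was read by laser-scanning cytometry and normalized to 20 uM Triacsin C.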

[10] = target: Dual specificity protein kinase CLK4 (Homo sapiens) (UniProt Q9HAZ1); experiment: qHTS Assay for Inhibitors of CDC-like Kinase 4 (Kinase-Glo Assay) (AID 1770); details: recombinant Clk4, Kinase-Glo ATP depletion luminescence; series mostly up to 66.7 µM; note: % is set by controls: 0 for no effect and ±100 for the full control effect; nearly all actives have a fitted effect of over 65% in size
Sequence of Dual specificity protein kinase CLK4 (Homo sapiens) (Q9HAZ1 whole entry, looked up): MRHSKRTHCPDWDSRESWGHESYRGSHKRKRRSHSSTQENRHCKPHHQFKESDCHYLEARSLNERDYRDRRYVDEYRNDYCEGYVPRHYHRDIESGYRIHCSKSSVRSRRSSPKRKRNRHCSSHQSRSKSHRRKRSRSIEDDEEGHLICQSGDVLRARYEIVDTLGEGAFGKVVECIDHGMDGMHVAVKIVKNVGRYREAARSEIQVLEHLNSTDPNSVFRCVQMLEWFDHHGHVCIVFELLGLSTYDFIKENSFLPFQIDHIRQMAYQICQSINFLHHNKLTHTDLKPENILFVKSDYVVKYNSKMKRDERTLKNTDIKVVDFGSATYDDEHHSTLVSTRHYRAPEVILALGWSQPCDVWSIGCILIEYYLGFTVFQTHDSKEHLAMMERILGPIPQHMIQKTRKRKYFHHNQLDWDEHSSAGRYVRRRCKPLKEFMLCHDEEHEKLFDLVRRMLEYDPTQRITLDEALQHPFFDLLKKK
Procedure, shortened: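 Clk4 25 nM, RS peptide 100 uM, ATP 1 uM, pH 7.5 Tris, 10 mM MgCl2, 2.5 mM DTT; 4.5 h RT; ATP depletion read by Kinase-Glo luminescence.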

[11] = target: Dual specificity protein kinase CLK4 (Homo sapiens) (UniProt Q9HAZ1); experiment: qHTS Assay for Inhibitors of CDC-like Kinase 4 (ADP-Glo Assay) (AID 1771); details: recombinant CLK4, ADP-Glo luminescence; series mostly up to 80 µM; note: % is set by controls: 0 for no effect and ±100 for the full control effect; nearly all actives have a fitted effect of over 70% in size
Procedure, shortened: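 25 nM Clk4 with 100 uM RS repeat peptide and 1 uM ATP (final) in buffer with 2 mM MgCl2, 0.5 mM EGTA, 2.5 mM DTT, 0.01% Triton X-100; 1 h at room temperature; ADP-Glo luminescence for ADP formed.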

[12] = target: Dual specificity protein kinase CLK4 (Homo sapiens) (UniProt Q9HAZ1); experiment: qHTS Assay for Inhibitors of CDC-like Kinase 4 (ADP-FP Assay) (AID 1795); details: Transcreener ADP fluorescence polarization; series mostly up to 50 µM;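 note: recombinant human CLK4 phosphorylating RS repeat peptide at 1 µM ATP; % is set by controls: 0 for no effect and ±100 for the full control effect; nearly all actives have a fitted effect of over 60% in size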
Procedure, shortened: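 Kinase activity was followed as ADP output, converted from fluorescence polarization with a calibration curve. Reactions ran one hour at low ATP (1 uM) with RS peptide substrate.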

[13] = target: Ubiquitin carboxyl-terminal hydrolase 1 (Homo sapiens) (UniProt O94782); experiment: Inhibitors of USP1/UAF1: Pilot qHTS (AID 504865); details: purified USP1/UAF1, Ub-rhodamine cleavage fluorescence; series mostly up to 54.9 µM; note: nearly all actives have a fitted effect of over 35% in size; note: potency is the fitted concentration of half-maximal effect
Sequence of Ubiquitin carboxyl-terminal hydrolase 1 (Homo sapiens) (O94782 whole entry, looked up): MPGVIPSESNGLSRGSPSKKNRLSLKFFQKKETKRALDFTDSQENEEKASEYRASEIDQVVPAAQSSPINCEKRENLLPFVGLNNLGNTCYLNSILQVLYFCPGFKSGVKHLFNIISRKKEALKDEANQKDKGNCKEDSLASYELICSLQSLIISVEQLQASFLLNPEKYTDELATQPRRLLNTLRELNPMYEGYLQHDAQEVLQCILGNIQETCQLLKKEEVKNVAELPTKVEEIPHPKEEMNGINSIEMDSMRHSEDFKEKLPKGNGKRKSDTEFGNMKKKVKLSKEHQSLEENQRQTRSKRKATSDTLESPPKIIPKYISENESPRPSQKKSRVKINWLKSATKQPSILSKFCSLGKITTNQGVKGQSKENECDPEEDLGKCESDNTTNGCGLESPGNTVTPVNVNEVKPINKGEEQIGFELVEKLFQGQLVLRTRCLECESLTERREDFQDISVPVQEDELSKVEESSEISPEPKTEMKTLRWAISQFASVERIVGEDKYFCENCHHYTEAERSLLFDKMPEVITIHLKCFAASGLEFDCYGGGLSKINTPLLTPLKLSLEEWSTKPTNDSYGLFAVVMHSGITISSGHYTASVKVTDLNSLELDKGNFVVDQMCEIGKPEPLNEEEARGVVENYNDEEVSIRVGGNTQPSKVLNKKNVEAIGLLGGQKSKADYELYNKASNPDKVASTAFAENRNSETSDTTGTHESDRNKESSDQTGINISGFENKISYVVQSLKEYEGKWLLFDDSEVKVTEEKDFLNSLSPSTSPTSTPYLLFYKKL
Procedure, shortened: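 Enzyme-free wells gave the negative control, while test wells held 1nM USP1/UAF1 preincubated with compound for 15 min at room temperature. Ub-Rho at 150nM final started the reaction, and fluorescence at 480/540 nm was recorded kinetically.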

[14] = Stat Signaling Pathway (AID 446; active = well fitted curve in either direction with a large enough effect, not every such curve was filed as active;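 note: ME-180 cervical cancer cells given 40 pM IL-6 alongside compound; SIE-controlled beta-lactamase reporter measured as 460/530 nm FRET emission ratio; % is set by controls: 0 for no effect and ±100 for the full control effect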); details: ME-180 SIE beta-lactamase reporter, IL-6 stimulated, 5 h; at 7.69 µM (top of the series) unless noted
Procedure, shortened: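 Screening format detects activators and inhibitors alike: ME-180 SIE-bla cells stimulated at 40 pM IL-6 for 5 hrs with compound, then dual-emission beta-lactamase read at 405 nm excitation.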

[15] = target: Cytochrome P450 3A4 (Homo sapiens) (UniProt P08684); experiment: qHTS Assay for Inhibitors and Substrates of Cytochrome P450 3A4 (AID 884); details: recombinant CYP3A4, Luciferin-PPXE luminescence; series mostly up to 57.1 µM; note: potency is the fitted concentration of half-maximal effect; nearly all actives have a fitted effect of over 50% in size
Procedure, shortened: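 20 nM human CYP3A4 with 25 uM Luciferin-PPXE (at KM) in 200 mM KPO4, preincubated 10 min with compound; NADPH regeneration started a 60 min RT reaction. Luciferin detected by luminescence, normalized to 57 uM ketoconazole as full inhibition.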

[16] = AP1 Signaling Pathway (AID 357; active = well fitted curve in either direction with a large enough effect, not every such curve was filed as active;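 note: ME-180 reporter cells stimulated with EGF at its EC50 level; % is set by controls: 0 for no effect and ±100 for the full control effect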); details: ME-180 (cervical carcinoma) AP-1-bla reporter, EGF-induced, beta-lactamase ratio, 5 h; at 7.69 µM (top of the series) unless noted
Procedure, shortened: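 Beta-lactamase reporter under AP-1 response element, ME-180 background. Stimulus: EC50 EGF. Compound exposure 5 h, 37 °C. Detection: CCF4, 2.5 h RT, 460/530 nm. Values: AC50 from titration.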

[17] = NFAT Signaling Pathway (AID 444; active = well fitted curve in either direction with a large enough effect, not every such curve was filed as active;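 note: carbachol stimulus at about its EC50 of 1 µM final; % is set by controls: 0 for no effect and ±100 for the full control effect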); details: Jurkat NFAT-bla M1, carbachol, beta-lactamase ratio, 5 h; at 7.69 µM (top of the series) unless noted
Procedure, shortened: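 Jurkat cells carrying an NFAT-driven β-lactamase reporter and co-transfected muscarinic M1 receptor were treated with compound plus carbachol (1 uM final, an EC50 level) for 5 h at 37 °C. CCF4 loading followed for 1 h at RT; 460/530 nm ratio gave %activity.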

[18] = target: Cytochrome P450 2C19 (Homo sapiens) (UniProt P33261); experiment: qHTS Assay for Inhibitors and Substrates of Cytochrome P450 2C19 (AID 899); details: recombinant CYP2C19, luciferin-H EGE luminescence; series mostly up to 57.1 µM; note: potency is the fitted concentration of half-maximal effect; nearly all actives have a fitted effect of over 60% in size
Sequence of Cytochrome P450 2C19 (Homo sapiens) (P33261 whole entry, looked up): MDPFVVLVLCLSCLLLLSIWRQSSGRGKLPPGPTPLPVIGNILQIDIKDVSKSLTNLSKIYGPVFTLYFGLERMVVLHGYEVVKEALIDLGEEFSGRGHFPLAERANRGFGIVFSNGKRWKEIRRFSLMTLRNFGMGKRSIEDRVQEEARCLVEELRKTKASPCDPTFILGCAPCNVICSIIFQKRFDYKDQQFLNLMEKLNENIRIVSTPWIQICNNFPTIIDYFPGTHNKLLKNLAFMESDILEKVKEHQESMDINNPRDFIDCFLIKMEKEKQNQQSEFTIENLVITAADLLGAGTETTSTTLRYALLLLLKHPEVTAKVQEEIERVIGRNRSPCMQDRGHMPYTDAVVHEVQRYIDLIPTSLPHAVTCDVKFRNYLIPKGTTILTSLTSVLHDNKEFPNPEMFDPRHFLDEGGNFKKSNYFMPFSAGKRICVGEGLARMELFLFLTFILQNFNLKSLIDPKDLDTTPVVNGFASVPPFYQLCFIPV
Procedure, shortened: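 NADPH-dependent conversion of Luciferin-H EGE (10uM, at KM) by 5nM enzyme in 50mM KPO4, 60 min at 37C following 10 min compound preincubation. Stopped with luciferin detection buffer; luminescence read after 20 min.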

[19] = measured here: cell count channel max response
[20] = measured here: lipid channel max response

CN1CCN(c2ncc3nc(-c4cc(F)cc(F)c4)c(=O)n(CCC#N)c3n2)CC1
25.2%: max response [9, 19]
active: Potency [2] 15.8 µM | Potency [8] 3.16 µM
26.1%: max response [9, 20]
inactive: Potency [1] > 11.4 µM | Potency [3] > 9.22 µM | Potency [4] > 46 µM | Potency [5] | Potency [6] | Potency [7] | activity change, negative = inhibition [9] 1.36% | Potency [10] | Potency [11] | Potency [12] | Potency [13]

CN1CCN(c2ncc3nc(-c4cccs4)c(=O)n(Cc4cccs4)c3n2)CC1
inactive: Potency [1] > 11.4 µM | Potency [3] > 9.22 µM | Potency [4] > 46 µM | Potency [6] | Potency [7] | activity change, negative = inhibition [9] -5.19% | Potency [10] | Potency [11] | Potency [12] | Potency [13]
2.92%: max response [9, 19]
active: Potency [2] 15.8 µM
-4.19%: max response [9, 20]

FC(F)(F)c1ccccc1-c1cncnc1NCCN1CCOCC1
inactive: Potency [1] > 11.4 µM | activity, negative = inhibition [14] -11.6% | Potency [3] > 46 µM | Potency [4] > 46 µM | Potency [5] | Potency [6] | Potency [7] | activity change, negative = inhibition [9] -3.84% | Potency [10] | Potency [11] | Potency [12] | Potency [13]
active: Potency [2] 2.51 µM | Potency [15] 0.794 µM | Potency [8] 2.51 µM
13.3%: max response [9, 20]
15.3%: max response [9, 19]

COCCn1c(=O)c(-c2ccccc2)nc2cnc(N3CCN(C)CC3)nc21
inactive: Potency [1] > 11.4 µM | activity change, negative = inhibition [16] -12.6% | activity change, negative = inhibition [17] 7.66% | activity, negative = inhibition [14] -8.44% | Potency [3] > 9.22 µM | Potency [4] > 46 µM | Potency [5] | Potency [6] | activity change, negative = inhibition [9] 3.96% | Potency [10] | Potency [11] | Potency [12] | Potency [13]
11.4%: max response [9, 19]
16.1%: max response [9, 20]

COc1ccccc1-c1nccc(NCc2ccccc2)n1
3.72%: max response [9, 19]
active: Potency [2] 2.51 µM | Potency [18] 7.94 µM | Potency [13] 22.4 µM
inactive: Potency [1] > 11.4 µM | activity change, negative = inhibition [16] -2.63% | activity change, negative = inhibition [17] 1.11% | activity, negative = inhibition [14] 1.51% | Potency [3] > 46 µM | Potency [4] > 46 µM | Potency [5] | activity change, negative = inhibition [9] 1.38% | Potency [10] | Potency [11] | Potency [12]
0.722%: max response [9, 20]

O=c1c(-c2ccccc2)nc2cnc(Oc3cccc(Cl)c3)nc2n1C[C@H]1CCCO1
18.2%: max response [9, 19]
-2.39%: max response [9, 20]
inactive: Potency [1] > 11.4 µM | activity change, negative = inhibition [17] -8.22% | activity, negative = inhibition [14] -8.43% | Potency [3] > 9.22 µM | Potency [4] > 46 µM | Potency [5] | activity change, negative = inhibition [9] -16.5% | Potency [10] | Potency [11] | Potency [12] | Potency [13]
